# Measurements published in PubChem BioAssay (NCATS).
# Results filed as inconclusive are left out. Entries that show only a call come without a potency. The source made the active and inactive calls. Unless noted, the call rests on the fitted dose curve; in most records, active means well fitted curve in the direction sought with a large enough effect; inconclusive means small, poorly fitted or top-dose-only effect, or another doubt; inactive means no such curve, though single readings can be large; an effect the other way counts as inactive or inconclusive.
# Assays:
# [1] = qHTS Assay for Identification of Small Molecule Antagonists for NFkB Signaling Pathway. (AID 624479; calls by dose curve; further: potency means the concentration at half of the fitted maximal effect); settings: NFkB pathway reporter cell assay, antagonist mode; series mostly up to 38.3 µM
# [2] = Cytotoxicity counterscreen for NFkB agonists and antagonists (AID 624476); settings: NFkB reporter cell line viability counterscreen; series mostly up to 46.1 µM; further: potency means the concentration at half of the fitted maximal effect
# [3] = qHTS Assay for Identification of Small Molecule Agonists for NFkB Signaling Pathway. (AID 624478); settings: NFkB pathway reporter cell assay, agonist mode, cells co-stimulated with 10 pM TNF alpha; series mostly up to 46.1 µM
# Summary of the method: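 NFkB-bla ME-180 cells carry a beta-lactamase reporter. They received compound plus TNF alpha at 10 pM final (its EC50) for 5 h at 37 C. Reporter activity was read as 460/530 nm emission ratio after 2 h LiveBLAzer substrate loading.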
# [4] = Cell Proliferation Assay against the TMD8 Cell Line (AID 651645); settings: TMD8 DLBCL cell line proliferation/viability; at 46.1 µM (top of the series) unless noted;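 further: cells exposed to compound for 48 h before reading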
# Summary of the method: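 TMD8 ABC DLBCL cells, 500 per well in phenol red-free RPMI with 5% FBS, were treated with compound by pin transfer and incubated 48 hours at 37C, 5% CO2. Viability was read by CellTiter-Glo luminescence, normalised to DMSO (100%) and 9.2 uM bortezomib (0%).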
# [5] = qHTS of Trypanosoma Brucei Inhibitors: LOPAC Validation (AID 624147); settings: purified enzyme assay, luminescence, 45 min; series mostly up to 57.5 µM
# Summary of the method: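 ADP (130 uM final) triggers the TbPYK reaction after compound addition; incubation is 45 min at room temperature. Kinase-Glo Plus is then added and luminescence imaged. Normalized data are fitted to concentration-effect curves.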
# [6] = biological target: Glucagon-like peptide 1 receptor (Homo sapiens) (UniProt P43220); test: qHTS of GLP-1 Receptor Agonists: LOPAC Validation (AID 624148); settings: GLP-1R agonist cell assay; series mostly up to 46.1 µM;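 further: luminescence from a luciferase reporter switched on by cAMP; higher luminescence signal means agonism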
# Summary of the method: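 Agonism scored as increased luciferase luminescence driven by cAMP in HEK293 clones carrying GLP-1R. Cells settled 12 hours, received compound for 4-6 hr at 37 deg C, 5% CO2, and were read after 12 min detection reagent at RT.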
# [7] = qHTS of Nrf2 Activators: LOPAC Validation (AID 624149); settings: Nrf2/ARE reporter cell assay; series mostly up to 46.1 µM
# Summary of the method: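 AREc32_Fluc cells, 1000/well in OPTI-MEM with 5% FBS, grown overnight, then exposed to compounds for 24 hr at 37 deg C, 5% CO2. ARE-driven firefly luciferase read by Steady-Glo luminescence after 30 min at RT.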
# Sequence of Glucagon-like peptide 1 receptor (Homo sapiens) (P43220 whole entry, looked up): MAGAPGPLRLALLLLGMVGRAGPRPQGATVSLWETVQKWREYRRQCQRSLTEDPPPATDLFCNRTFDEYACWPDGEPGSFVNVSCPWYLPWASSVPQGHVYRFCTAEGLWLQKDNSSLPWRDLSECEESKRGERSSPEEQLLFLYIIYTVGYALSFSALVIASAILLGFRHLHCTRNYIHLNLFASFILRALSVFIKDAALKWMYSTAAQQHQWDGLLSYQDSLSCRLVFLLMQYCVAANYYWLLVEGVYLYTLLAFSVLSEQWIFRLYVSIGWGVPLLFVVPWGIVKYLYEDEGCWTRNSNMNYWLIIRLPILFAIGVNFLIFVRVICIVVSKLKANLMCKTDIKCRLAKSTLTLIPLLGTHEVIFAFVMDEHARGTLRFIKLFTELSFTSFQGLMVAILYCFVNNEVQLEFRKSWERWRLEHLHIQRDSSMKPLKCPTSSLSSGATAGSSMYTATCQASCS
compound,measurement,setting,value
Cc1nc2cnc3ccc(C#Cc4cccnc4)cc3c2n1-c1ccc(C(C)(C)C#N)cc1,Potency,[1],18.8 µM (active)
CC(=O)Nc1ccc(OC[C@](C)(O)C(=O)Nc2ccc([N+](=O)[O-])c(C(F)(F)F)c2)cc1,Potency,[2],inactive
same,outcome,[3],inactive
same,Potency,[1],inactive
same,viability (% of control),[4],86.6%
O=C(Nc1cc(C(F)(F)F)cc(C(F)(F)F)c1)c1cc(Cl)ccc1O,Potency,[1],14.9 µM (active)
CC(C)(C)c1[nH]cnc1C=c1[nH]c(=O)c(=Cc2ccccc2)[nH]c1=O,Potency,[2],18.7 µM (active)
same,Potency,[1],16.8 µM (active)
CO[C@H]1C=CC=C(C)C(=O)NC2=CC(=O)C(NCCN(C)C)=C(C[C@@H](C)C[C@H](OC)[C@@H](O)[C@@H](C)C=C(C)[C@@H]1OC(N)=O)C2=O,Potency,[2],20.9 µM (active)
same,Potency,[1],0.0008 µM (active)
CNCCc1c[nH]c2ccc(O)cc12,outcome,[5],inactive
same,outcome,[6],inactive
same,outcome,[7],inactive
Cc1c(C(=O)Nc2cccc(C(F)(F)F)c2)cc(-c2ccccc2)n1CCCN1CCOCC1,Potency,[2],inactive
same,outcome,[3],inactive
same,viability (% of control),[4],3.39%
